# According to PubChem BioAssay (NCATS):
# Values joined by “and” are separate entries in the source; they are usually repeats but may differ in a detail not shown here. Identical values can stand only once. Active and inactive are the calls of the source. A call without a number means that no potency is given here. Unless noted, calls follow the shape of the dose curve; as a rule, active = well fitted inhibition curve with a large enough effect; inconclusive = small, poorly fitted or top-dose-only effect; inactive = flat fitted curve, though single readings scatter.
# Tests used:
# [1] = molecular target: Ubiquitin carboxyl-terminal hydrolase 1 (Homo sapiens) (UniProt O94782); experiment: Inhibitors of USP1/UAF1: Pilot qHTS (AID 504865); also: nearly all actives have a fitted effect of over 35% in size; also: potency is read from the fitted curve at half-maximal effect
# Summary of the method: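 Kinetic fluorescence assay: 1nM USP1/UAF1, 15 min compound preincubation, then 150nM Ub-Rho; 480/540 nm.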
# [2] = molecular target: Peroxisome proliferator-activated receptor gamma (Homo sapiens) (UniProt P37231); experiment: qHTS assay for small molecule agonists of peroxisome proliferator-activated receptor gamma signaling (AID 588536; active = well fitted curve in the direction sought with a large enough effect in the signal ratio, with a control signal flat, not every such curve was filed as active; inconclusive = small, poorly fitted or top-dose-only effect, or effect the other way, or a change in a side signal; inactive = no such curve, though single readings can be large or run the other way; the % refers to the signal ratio)
# Summary of the method: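 Test agents, titrated, stimulated HEK293 UAS-bla cells overnight (16 h, 37 C). Substrate CCF4 was then added for two hours at room temperature before fluorescence reading.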
# [3] = molecular target: DNA dC->dU-editing enzyme APOBEC-3G (Homo sapiens) (UniProt Q9HC16); experiment: qHTS for inhibitors of Vif-A3G interactions: Validation (AID 588379)
# Summary of the method: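 HeLa cells stably expressing Vif and A3G-eYFP, 700 cells/well, incubated overnight at 37 deg C, then exposed to compound overnight at 37 deg C. Inhibition of Vif-mediated degradation read as increased yellow fluorescence (Ex 488/Em 500-530) by laser-scanning cytometry.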
# [4] = molecular target: Estrogen receptor (Homo sapiens) (UniProt P03372); experiment: qHTS assay for small molecule antagonists of estrogen receptor alpha signaling (AID 588513; active = well fitted curve in the direction sought with a large enough effect in the signal ratio, with a control signal flat, not every such curve was filed as active; inconclusive = small, poorly fitted or top-dose-only effect, or effect the other way, or a change in a side signal; inactive = no such curve, though single readings can be large or run the other way; the % refers to the signal ratio; also: potency is read from the fitted curve at half-maximal effect)
# Summary of the method: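 Cells were plated at 5000/well and incubated 4 h at 37 C. Compounds were added as 1:2 dilution series, duplicates. 17-beta-estradiol (0.5nM final) was added for 18 h before CCF4 detection.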
# [5] = molecular target: Estrogen receptor (Homo sapiens) (UniProt P03372); experiment: qHTS assay for small molecule agonists of estrogen receptor alpha signaling (AID 588514; calls by dose curve; also: nearly all actives have a fitted effect of over 70% in size)
# Summary of the method: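 ER-alpha-UAS-bla GripTite HEK293 cells, 5000/well in 2% charcoal/dextran-stripped FBS medium, treated with compound titrations 18 h at 37 C. CCF4 beta-lactamase read by fluorescence after 2 h RT; normalised to 20 nM 17-beta-estradiol (100%) and DMSO (0%), Hill fit for EC50 and efficacy.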
# [6] = qHTS assay for small molecule antagonists of peroxisome proliferator-activated receptor delta signaling (AID 588535; active = well fitted inhibition curve with a large enough effect in the signal ratio, with a control signal flat, not every such curve was filed as active; inconclusive = small, poorly fitted or top-dose-only effect, or effect the other way, or a change in a side signal; inactive = no such curve, though single readings can be large or run the other way; the % refers to the signal ratio; also: potency is read from the fitted curve at half-maximal effect;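 as to max response: cells co-treated with a PPAR-delta agonist as stimulator during compound exposure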); conditions: HEK293T PPARd-UAS-bla, beta-lactamase FRET ratio, 18 h; 460 nm channel
# Summary of the method: (§1)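 HEK293T PPAR-delta-UAS-bla cells, 4000/well, 2% charcoal/dextran FBS; 5 h 37 C; cpd titration; 18 h 37 C; CCF4 2 h RT; FI 460/530 nm; Hill fit → IC50, efficacy.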
# [7] = molecular target: Peroxisome proliferator-activated receptor delta (Homo sapiens) (UniProt Q03181); experiment: as above
# Summary of the method: as §1
# [8] = molecular target: Androgen receptor (Homo sapiens) (UniProt P10275); experiment: qHTS assay for small molecule agonists of androgen receptor signaling (AID 588515; active = well fitted curve in the direction sought with a large enough effect in the signal ratio, with a control signal flat; inconclusive = small, poorly fitted or top-dose-only effect, or effect the other way, or a change in a side signal; inactive = no such curve, though single readings can be large or run the other way; the % refers to the signal ratio); conditions: AR-UAS-bla HEK293, beta-lactamase ratio, agonist 16 h; stronger effect = higher value
# Summary of the method: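 EC50 and efficacy came from Hill fits of titrations (up to 92 uM) normalized to 30 nM R1881 as 100% and DMSO as 0%. Compound exposure was 16 h at 37 C on AR-UAS-bla HEK293 cells, with a 405/460/530 nm CCF4 fluorescence read.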
# [9] = molecular target: Peroxisome proliferator-activated receptor gamma (Homo sapiens) (UniProt P37231); experiment: qHTS assay for small molecule antagonists of peroxisome proliferator-activated receptor gamma signaling (AID 588537; active = well fitted inhibition curve with a large enough effect in the signal ratio, with a control signal flat, not every such curve was filed as active; inconclusive = small, poorly fitted or top-dose-only effect, or effect the other way, or a change in a side signal; the % refers to the signal ratio; also: potency is read from the fitted curve at half-maximal effect)
# Summary of the method: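 Antagonist mode, beta-lactamase reporter in HEK293; charcoal/dextran FBS 1%; 3000 cells/well, 37 C 6-6.5 h; cpd titration + rosiglitazone 50 nM final, 16 h 37 C; CCF4, 2 h RT; 460/530 nm; Hill fit → IC50, efficacy.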
# [10] = molecular target: Bile acid receptor (Homo sapiens) (UniProt Q96RI1); experiment: qHTS assay for small molecule antagonists of farnesoid X receptor signaling (AID 588526; calls by dose curve; also: potency is read from the fitted curve at half-maximal effect)
# Summary of the method: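 Beta-lactamase reporter antagonist mode: HEK293T FXR-UAS-bla cells, titrated compound, CDCA stimulation, 16 h 37 C, CCF4 dye 2 h RT. Data normalized to CDCA 50 uM and DMSO; Hill-fit IC50.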
# [11] = molecular target: Glucocorticoid receptor (Homo sapiens) (UniProt P04150); experiment: qHTS assay for small molecule agonists of glucocorticoid receptor signaling (AID 588532; active = well fitted curve in the direction sought with a large enough effect in the signal ratio, with a control signal flat; inconclusive = small, poorly fitted or top-dose-only effect, or a change in a side signal; inactive = no such curve, though single readings can be large or run the other way; the % refers to the signal ratio); conditions: HeLa MMTV-bla, beta-lactamase ratio, agonist, 18 h; stronger effect = higher value; percent of dexamethasone control, DMSO zero
# Summary of the method: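 Quantitative HTS using CellSensor MMTV-bla HeLa cells in charcoal/dextran-treated serum; compounds tested up to 92 uM. After 18 h at 37 C, CCF4 dye reported reporter induction.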
# [12] = molecular target: Glucocorticoid receptor (Homo sapiens) (UniProt P04150); experiment: qHTS assay for small molecule antagonists of glucocorticoid receptor signaling (AID 588533; active = well fitted inhibition curve with a large enough effect in the signal ratio, with a control signal flat, not every such curve was filed as active; inconclusive = small, poorly fitted or top-dose-only effect, or effect the other way, or a change in a side signal; the % refers to the signal ratio;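 also: cells stimulated with 2 nM dexamethasone as agonist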)
# Summary of the method: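 Antagonist-mode qHTS: compound titrations added to GRE-bla HeLa cells, then dexamethasone 2 nM final; 18 h, 37 C. CCF4 FRET fluorescence normalized to dexamethasone and DMSO; IC50 from Hill fit.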
# Sequence of Peroxisome proliferator-activated receptor delta (Homo sapiens) (Q03181 whole entry, looked up): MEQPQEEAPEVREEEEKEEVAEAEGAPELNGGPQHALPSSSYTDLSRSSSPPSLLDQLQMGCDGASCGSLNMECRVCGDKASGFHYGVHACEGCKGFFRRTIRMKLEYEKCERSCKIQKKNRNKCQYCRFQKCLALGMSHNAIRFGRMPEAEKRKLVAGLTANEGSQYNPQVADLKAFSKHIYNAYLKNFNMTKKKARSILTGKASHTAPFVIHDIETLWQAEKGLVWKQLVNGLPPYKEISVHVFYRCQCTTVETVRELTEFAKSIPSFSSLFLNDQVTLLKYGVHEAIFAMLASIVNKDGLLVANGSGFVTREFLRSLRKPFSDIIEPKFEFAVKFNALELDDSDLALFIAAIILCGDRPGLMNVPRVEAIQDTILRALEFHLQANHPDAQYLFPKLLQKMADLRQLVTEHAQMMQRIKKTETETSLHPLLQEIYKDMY
# Sequence of Ubiquitin carboxyl-terminal hydrolase 1 (Homo sapiens) (O94782 whole entry, looked up): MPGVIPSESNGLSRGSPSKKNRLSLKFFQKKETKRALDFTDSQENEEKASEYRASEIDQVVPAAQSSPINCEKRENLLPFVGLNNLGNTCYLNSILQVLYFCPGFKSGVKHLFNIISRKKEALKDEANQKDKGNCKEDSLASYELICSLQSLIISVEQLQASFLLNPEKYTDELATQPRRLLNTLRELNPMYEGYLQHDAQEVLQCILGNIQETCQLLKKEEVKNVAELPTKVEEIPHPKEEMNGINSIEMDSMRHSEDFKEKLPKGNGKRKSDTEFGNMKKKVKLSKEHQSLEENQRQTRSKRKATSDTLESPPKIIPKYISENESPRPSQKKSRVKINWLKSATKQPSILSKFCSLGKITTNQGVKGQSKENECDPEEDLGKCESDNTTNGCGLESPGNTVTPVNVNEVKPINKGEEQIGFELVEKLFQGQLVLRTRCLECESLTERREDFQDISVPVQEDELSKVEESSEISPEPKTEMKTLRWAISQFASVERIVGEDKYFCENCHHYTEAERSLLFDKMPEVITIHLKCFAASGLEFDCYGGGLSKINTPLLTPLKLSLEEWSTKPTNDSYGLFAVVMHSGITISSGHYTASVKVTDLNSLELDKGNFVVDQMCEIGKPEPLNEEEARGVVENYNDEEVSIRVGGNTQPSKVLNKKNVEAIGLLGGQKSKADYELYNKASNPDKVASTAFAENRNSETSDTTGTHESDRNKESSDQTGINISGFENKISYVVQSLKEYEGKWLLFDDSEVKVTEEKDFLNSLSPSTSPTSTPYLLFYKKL
# Sequence of Estrogen receptor (Homo sapiens) (P03372 whole entry, looked up): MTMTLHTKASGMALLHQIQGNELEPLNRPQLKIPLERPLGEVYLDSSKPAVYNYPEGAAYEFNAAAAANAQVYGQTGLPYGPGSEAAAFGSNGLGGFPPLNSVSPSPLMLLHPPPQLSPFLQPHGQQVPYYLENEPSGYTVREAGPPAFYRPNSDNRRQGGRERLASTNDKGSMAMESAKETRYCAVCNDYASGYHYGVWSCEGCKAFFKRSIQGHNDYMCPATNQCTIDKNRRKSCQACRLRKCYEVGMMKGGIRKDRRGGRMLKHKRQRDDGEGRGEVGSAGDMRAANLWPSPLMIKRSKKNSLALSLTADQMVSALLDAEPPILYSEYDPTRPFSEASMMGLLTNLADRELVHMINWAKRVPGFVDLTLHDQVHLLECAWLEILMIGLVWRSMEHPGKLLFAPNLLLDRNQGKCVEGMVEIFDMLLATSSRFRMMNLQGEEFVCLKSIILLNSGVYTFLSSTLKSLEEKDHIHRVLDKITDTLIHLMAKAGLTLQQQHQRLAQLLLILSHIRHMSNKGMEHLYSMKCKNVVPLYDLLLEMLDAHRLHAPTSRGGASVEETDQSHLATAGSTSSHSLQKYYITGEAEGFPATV
# Sequence of Peroxisome proliferator-activated receptor gamma (Homo sapiens) (P37231 whole entry, looked up): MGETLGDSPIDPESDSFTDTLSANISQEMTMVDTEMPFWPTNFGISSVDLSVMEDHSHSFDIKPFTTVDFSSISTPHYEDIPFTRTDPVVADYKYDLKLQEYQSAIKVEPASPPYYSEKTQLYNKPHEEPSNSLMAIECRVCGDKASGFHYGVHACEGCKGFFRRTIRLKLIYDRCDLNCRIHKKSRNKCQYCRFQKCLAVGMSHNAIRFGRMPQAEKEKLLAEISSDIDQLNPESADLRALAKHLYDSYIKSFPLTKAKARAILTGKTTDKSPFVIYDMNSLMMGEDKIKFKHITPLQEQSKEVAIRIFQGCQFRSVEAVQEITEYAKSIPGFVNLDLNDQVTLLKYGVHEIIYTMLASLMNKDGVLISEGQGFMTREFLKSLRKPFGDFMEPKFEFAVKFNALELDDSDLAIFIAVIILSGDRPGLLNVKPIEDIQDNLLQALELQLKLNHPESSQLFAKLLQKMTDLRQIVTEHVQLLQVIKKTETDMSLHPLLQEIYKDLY
# Sequence of Glucocorticoid receptor (Homo sapiens) (P04150 whole entry, looked up): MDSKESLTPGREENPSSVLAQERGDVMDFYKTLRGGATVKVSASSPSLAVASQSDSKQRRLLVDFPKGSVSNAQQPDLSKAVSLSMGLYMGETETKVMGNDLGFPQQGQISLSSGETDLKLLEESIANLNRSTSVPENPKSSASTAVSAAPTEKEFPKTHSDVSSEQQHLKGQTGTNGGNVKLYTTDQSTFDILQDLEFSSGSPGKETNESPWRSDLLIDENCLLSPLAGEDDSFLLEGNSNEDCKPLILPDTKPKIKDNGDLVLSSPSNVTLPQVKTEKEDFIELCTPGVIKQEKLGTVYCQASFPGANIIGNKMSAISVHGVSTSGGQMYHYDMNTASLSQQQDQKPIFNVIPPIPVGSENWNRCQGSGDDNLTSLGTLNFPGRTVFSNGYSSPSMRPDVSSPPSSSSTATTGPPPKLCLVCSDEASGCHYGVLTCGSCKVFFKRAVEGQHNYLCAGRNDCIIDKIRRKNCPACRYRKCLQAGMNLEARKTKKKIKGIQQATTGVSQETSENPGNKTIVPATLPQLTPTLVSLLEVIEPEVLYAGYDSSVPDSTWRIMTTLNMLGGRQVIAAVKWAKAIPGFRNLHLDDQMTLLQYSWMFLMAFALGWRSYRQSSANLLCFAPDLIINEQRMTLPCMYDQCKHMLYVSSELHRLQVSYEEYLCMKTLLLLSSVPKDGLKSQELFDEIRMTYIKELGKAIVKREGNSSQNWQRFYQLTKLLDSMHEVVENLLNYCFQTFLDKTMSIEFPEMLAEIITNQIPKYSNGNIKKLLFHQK
# Sequence of Bile acid receptor (Homo sapiens) (Q96RI1 whole entry, looked up): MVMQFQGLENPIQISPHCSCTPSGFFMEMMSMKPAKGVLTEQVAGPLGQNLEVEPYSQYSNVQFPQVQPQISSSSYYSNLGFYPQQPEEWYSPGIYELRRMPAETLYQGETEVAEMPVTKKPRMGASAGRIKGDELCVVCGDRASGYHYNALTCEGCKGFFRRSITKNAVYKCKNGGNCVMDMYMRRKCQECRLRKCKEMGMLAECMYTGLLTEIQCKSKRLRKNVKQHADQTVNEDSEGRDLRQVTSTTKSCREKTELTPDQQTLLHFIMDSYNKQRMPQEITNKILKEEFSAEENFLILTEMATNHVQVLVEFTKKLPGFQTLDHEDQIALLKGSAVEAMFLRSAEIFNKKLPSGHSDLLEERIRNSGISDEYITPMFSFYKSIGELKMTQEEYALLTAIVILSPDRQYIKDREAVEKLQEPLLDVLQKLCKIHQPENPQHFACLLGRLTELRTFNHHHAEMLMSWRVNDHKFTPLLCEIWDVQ
# Sequence of DNA dC->dU-editing enzyme APOBEC-3G (Homo sapiens) (Q9HC16 whole entry, looked up): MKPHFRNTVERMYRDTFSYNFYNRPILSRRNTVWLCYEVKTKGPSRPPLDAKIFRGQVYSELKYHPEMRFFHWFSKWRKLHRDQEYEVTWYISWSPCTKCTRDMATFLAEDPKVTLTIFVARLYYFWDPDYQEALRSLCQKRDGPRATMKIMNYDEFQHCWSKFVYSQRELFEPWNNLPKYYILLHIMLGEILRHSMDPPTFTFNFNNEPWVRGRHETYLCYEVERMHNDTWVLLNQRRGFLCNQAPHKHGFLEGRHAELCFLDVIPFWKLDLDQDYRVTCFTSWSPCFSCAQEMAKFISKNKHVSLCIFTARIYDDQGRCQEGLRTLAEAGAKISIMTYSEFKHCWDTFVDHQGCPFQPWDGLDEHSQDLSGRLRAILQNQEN
# Sequence of Androgen receptor (Homo sapiens) (P10275 whole entry, looked up): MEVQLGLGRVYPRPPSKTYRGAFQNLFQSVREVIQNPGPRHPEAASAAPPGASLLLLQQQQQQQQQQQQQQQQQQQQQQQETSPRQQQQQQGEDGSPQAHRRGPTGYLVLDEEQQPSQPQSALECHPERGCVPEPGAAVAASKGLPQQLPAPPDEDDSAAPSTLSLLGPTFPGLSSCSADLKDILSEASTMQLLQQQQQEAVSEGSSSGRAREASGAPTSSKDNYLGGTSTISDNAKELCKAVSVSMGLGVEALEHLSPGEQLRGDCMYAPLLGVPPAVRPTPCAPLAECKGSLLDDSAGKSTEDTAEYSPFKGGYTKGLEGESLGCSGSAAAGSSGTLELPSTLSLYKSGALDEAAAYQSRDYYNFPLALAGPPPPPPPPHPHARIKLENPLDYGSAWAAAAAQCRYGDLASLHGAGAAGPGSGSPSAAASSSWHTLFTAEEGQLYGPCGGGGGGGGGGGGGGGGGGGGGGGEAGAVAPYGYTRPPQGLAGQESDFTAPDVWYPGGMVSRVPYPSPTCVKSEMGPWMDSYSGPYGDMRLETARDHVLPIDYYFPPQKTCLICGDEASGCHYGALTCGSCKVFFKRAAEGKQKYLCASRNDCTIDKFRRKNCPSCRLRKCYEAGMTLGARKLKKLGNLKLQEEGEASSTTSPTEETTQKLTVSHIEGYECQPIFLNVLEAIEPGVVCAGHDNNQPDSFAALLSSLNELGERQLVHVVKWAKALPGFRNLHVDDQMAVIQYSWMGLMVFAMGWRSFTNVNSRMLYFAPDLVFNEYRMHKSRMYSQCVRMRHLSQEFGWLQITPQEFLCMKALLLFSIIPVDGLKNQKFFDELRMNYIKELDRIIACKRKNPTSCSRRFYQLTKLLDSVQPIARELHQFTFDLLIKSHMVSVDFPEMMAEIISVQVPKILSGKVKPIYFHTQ
smiles,measurement,setting,value
CC(=O)Oc1ccc(C(c2ccc(OC(C)=O)cc2)c2ccccn2)cc1,Potency,[1],inactive
same,outcome,[2],inactive
CN=C(NC#N)NCCSCc1csc(N=C(N)N)n1,Potency,[1],inactive
same,outcome,[3],inactive
COc1cccc2c1C(=O)c1c(O)c3c(c(O)c1C2=O)C[C@@](O)(C(=O)CO)C[C@@H]3O[C@H]1C[C@H](N)[C@H](O)[C@H](C)O1,Potency,[4],5.01 µM [inconclusive] (active) and 7.94 µM [inhibitor] (active)
same,outcome,[5],inactive
same,max response,[6],-92.6%
same,Potency,[7],1.41 µM (active)
O=C1OC(c2ccc(O)cc2)(c2ccc(O)cc2)c2ccccc21,activation,[8],-5.75% (inactive)
same,Potency,[9],39.8 µM (active)
Nc1ccc(C(=O)O)cc1,Potency,[1],inactive
same,Potency,[4],inactive
same,outcome,[5],inactive
same,Potency,[10],inactive
same,activation,[11],-1.78% (inactive)
same,Potency,[12],inactive
same,max response,[6],41.6%
same,Potency,[7],inactive
same,outcome,[2],inactive
same,Potency,[9],inactive
CC(O)(P(=O)(O)O)P(=O)(O)O,Potency,[1],inactive
same,Potency,[9],inactive
NC(=NCCCCCCN=C(N)/N=C(\N)Nc1ccc(Cl)cc1)/N=C(\N)Nc1ccc(Cl)cc1,Potency,[1],56.2 µM (active) and 50.1 µM (active)
same,activation,[11],-3.44% (inactive) and 1.22% (inactive)
same,Potency,[9],inactive
CC/C(=C(/CC)c1ccc(O)cc1)c1ccc(O)cc1,Potency,[10],44.7 µM (active) and 39.8 µM (active)
same,activation,[11],-20.1% (inactive)
C=CCc1ccc(O)c(OC)c1,Potency,[1],inactive
same,Potency,[4],inactive
same,outcome,[5],inactive
same,max response,[6],11.6% and 2.37%
same,Potency,[7],inactive
same,outcome,[2],inactive
same,Potency,[9],inactive
O=c1ccc2ccccc2o1,Potency,[1],inactive
same,Potency,[4],inactive
same,outcome,[5],inactive
same,Potency,[10],inactive
same,outcome,[2],inactive
same,Potency,[9],inactive
Nc1nc2ncc(CNc3ccc(C(=O)N[C@@H](CCC(=O)O)C(=O)O)cc3)nc2c(=O)[nH]1,Potency,[1],inactive
same,outcome,[3],inactive
